From PubChem BioAssay (EPA / NIEHS)
Active and inactive are the calls of the source. How the source made its calls: active means hit-call score of the fitted dose curve at least 0.9, where 1 is the maximum; inactive means score below 0.9.

How the values were obtained:
[1] = ATG_GLI_CIS: Attagene CIS-FACTORIAL HepG2 Assay for human Zinc Finger Protein GLI1 (AID 2282945); conditions: HepG2, Attagene cis-factorial reporter mRNA, GLI element; actives raise or lower the signal
Procedure, shortened: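 Transiently transfected HepG2 cells report endogenous transcription factor activity via cis-element-driven reporter units. After 24 h compound exposure, reporter mRNA was measured by RT-PCR with capillary electrophoresis; bidirectional fitting against DMSO baseline.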

[2] = molecular target: Bile acid receptor (Homo sapiens) (UniProt Q96RI1); assay: ATG_IR1_CIS: Attagene CIS-FACTORIAL HepG2 Assay for human Nuclear Receptor Subfamily 1 Group H Member 4 (NR1H4), IR1 submotif (AID 2282946); conditions: IR1 reporter transcription, actives raise or lower the signal
Procedure, shortened: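 HepG2 cells transiently transfected with multiple cis-promoter-driven reporter units to measure endogenous transcription factor activity; 24 h exposure. Reporter mRNA read by RT-PCR, FAM labelling, HpaI digestion and capillary electrophoresis. Bidirectional fit versus DMSO.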

[3] = ATG_GRE_CIS: Attagene CIS-FACTORIAL HepG2 Assay for human Glucocorticoid Response Elements (GRE) (AID 2282947); conditions: HepG2 GRE cis-reporter, Attagene multiplex mRNA; actives raise or lower the signal
Procedure, shortened: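 Transiently transfected HepG2 cells carrying GRE cis-reporter units (endogenous TF activity) dosed 24 h; reporter mRNA quantified by RT-PCR, 6-FAM labelling, HpaI digestion and capillary electrophoresis. Bidirectional fit versus DMSO baseline.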

[4] = ATG_ISRE_CIS: Attagene CIS-FACTORIAL HepG2 Assay for human Interferon Regulatory Factor 1 (IRF1) binding to an Interferon-Stimulated Response Element (ISRE) (AID 2282948); conditions: HepG2 ISRE cis-reporter (Attagene), mRNA transcription readout; actives raise or lower the signal
Procedure, shortened: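 Cell-based cis-reporter assay; HepG2; 24 h exposure; reporter mRNA by RT-PCR plus capillary electrophoresis fluorescence; activity in either direction scored relative to DMSO.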

[5] = ATG_M_06_CIS: Attagene CIS-FACTORIAL HepG2 Assay for M06 Transcription Factor (Internal Marker) (AID 2282950); conditions: HepG2 Attagene CIS-FACTORIAL M06 internal marker reporter; actives raise or lower the signal
Procedure, shortened: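 Fluorescence-labelled RT-PCR products from cis-promoter reporter units, cut with HpaI and resolved by capillary electrophoresis, give the signal. Cells are human HepG2, dosed for 24 h. Serves as background control, fitted relative to DMSO.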

[6] = molecular target: Hypoxia-inducible factor 1-alpha (Homo sapiens) (UniProt Q16665); assay: ATG_HIF1a_CIS: Attagene CIS-FACTORIAL HepG2 Assay for human Hypoxia Inducible Factor 1 (HIF1A) (AID 2282951); conditions: HepG2 Attagene cis-factorial HIF1a reporter transcription; actives raise or lower the signal
Procedure, shortened: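 In this multiplexed cell assay, HepG2 cells bearing transfected cis reporters are dosed for 24 h and reporter mRNA is read by RT-PCR plus capillary electrophoresis; signal increases and decreases are both scored against DMSO.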

[7] = molecular target: Hepatocyte nuclear factor 6 (Homo sapiens) (UniProt Q9UBC0); assay: ATG_HNF6_CIS: Attagene CIS-FACTORIAL HepG2 Assay for human Hepatocyte Nuclear Factor 6 (HNF6) (AID 2282952); conditions: HepG2 Attagene cis-factorial HNF6 reporter transcription; actives raise or lower the signal
Procedure, shortened: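 Cells are HepG2 carrying transiently transfected cis-promoter reporter units. Treatment lasts 24 h, after which reporter transcripts are reverse-transcribed, amplified, FAM-labelled and sized by capillary electrophoresis. DMSO serves as baseline.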

[8] = molecular target: Heat shock factor protein 1 (Homo sapiens) (UniProt Q00613); assay: ATG_HSE_CIS: Attagene CIS-FACTORIAL HepG2 Assay for human Heat Shock Transcription Factor 1 (HSE) (AID 2282953); conditions: HepG2 HSE cis-reporter, Attagene RNA transcription; actives raise or lower the signal
Procedure, shortened: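 After a 24 h incubation with test chemical, transfected HepG2 cells were harvested for RNA; reporter transcripts were measured by RT-PCR and capillary electrophoresis. Values reflect gain or loss of signal relative to DMSO.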

[9] = ATG_MRE_CIS: Attagene CIS-FACTORIAL HepG2 Assay for human Metal Responsive Element (MRE) (AID 2282954); conditions: HepG2 MRE cis-reporter transcription, Attagene multiplex; actives raise or lower the signal
Procedure, shortened: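 HepG2 cells transiently transfected with cis-element-driven reporter units; mRNA measured 24 h after dosing. Reporter transcripts quantified by RT-PCR, FAM labelling, HpaI digestion and capillary electrophoresis; bidirectional fit versus DMSO.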

[10] = ATG_PBREM_CIS: Attagene CIS-FACTORIAL HepG2 Assay for human Phenobarbital-responsive Enhancer Module (PBREM) (AID 2282955); conditions: HepG2 PBREM cis-reporter, Attagene multiplexed transcription; actives raise or lower the signal
Procedure, shortened: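 After a 24 h incubation with test chemical, transfected HepG2 cells yield total RNA; reporter-specific RT-PCR products are fluorescently labelled, HpaI-digested and resolved by capillary electrophoresis against ROX size standards.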

[11] = molecular target: Paired box protein Pax-6 (Homo sapiens) (UniProt P26367); assay: ATG_Pax6_CIS: Attagene CIS-FACTORIAL HepG2 Assay for human Paired Box 6 (PAX6) (AID 2282956); conditions: HepG2 CIS-FACTORIAL PAX6 reporter transcription, RNA readout; actives raise or lower the signal
Procedure, shortened: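 Multiplexed cis-reporter HepG2 system; 24 h treatment; reporter mRNA read by RT-PCR/CE fluorescence; bidirectional fit vs DMSO.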

[12] = ATG_PXRE_CIS: Attagene CIS-FACTORIAL HepG2 Assay for human Pregnane X Receptor Element (PXRE) (AID 2282957); conditions: HepG2 Attagene CIS-FACTORIAL PXRE reporter, mRNA; actives raise or lower the signal
Procedure, shortened: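 Multiplexed cis-reporter assay in transiently transfected human HepG2 cells; 24 h chemical exposure. Reporter transcripts quantified by RT-PCR with fluorescent labeling and capillary electrophoresis.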

[13] = ATG_PPRE_CIS: Attagene CIS-FACTORIAL HepG2 Assay for human Peroxisome Proliferator-activated Response Element (PPRE) (AID 2282958); conditions: HepG2 PPRE cis-element reporter, Attagene transcription factor profiling; actives raise or lower the signal
Procedure, shortened: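 Multiplexed reporter transcription units under cis-regulatory promoters were transfected into HepG2 cells to capture endogenous factor activity. A 24 h incubation preceded RNA isolation and fluorescent RT-PCR fragment analysis.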

[14] = ATG_RORE_CIS: Attagene CIS-FACTORIAL HepG2 Assay for human RAR-related Orphan Receptor Element (RORE) (AID 2282959); conditions: HepG2 Attagene cis-factorial RORE reporter, mRNA; actives raise or lower the signal
Procedure, shortened: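 Fluorescence intensity of reporter-specific cDNA fragments, separated by capillary electrophoresis, gives the signal. Source: HepG2 liver cells transiently transfected with cis-element reporters and exposed 24 h; DMSO-normalized bidirectional fit.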

[15] = ATG_Sox_CIS: Attagene CIS-FACTORIAL HepG2 Assay for human SRY-box transcription factor (SOX) (AID 2282960); conditions: HepG2 Attagene cis-factorial SOX reporter, mRNA; actives raise or lower the signal
Procedure, shortened: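 After 24 h of chemical treatment, transfected HepG2 reporter cells are lysed for total RNA. Transcript levels come from RT-PCR with labelled primer extension and capillary electrophoresis, analysed bidirectionally versus DMSO.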

[16] = molecular target: Transcription factor Sp1 (Homo sapiens) (UniProt P08047); assay: ATG_Sp1_CIS: Attagene CIS-FACTORIAL HepG2 Assay for human Specificity Protein 1 (Sp1) (AID 2282961); conditions: HepG2 Sp1 cis-reporter transcription, actives raise or lower the signal
Procedure, shortened: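 Sp1-driven reporter mRNA, read as capillary electrophoresis fluorescence after RT-PCR, in transiently transfected HepG2 cells dosed for 24 h; signal change in either direction relative to DMSO.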

[17] = ATG_SREBP_CIS: Attagene CIS-FACTORIAL HepG2 Assay for human Sterol Regulatory Element Binding (SREBP) (AID 2282962); conditions: HepG2 Attagene cis-factorial SREBP reporter, mRNA; actives raise or lower the signal
Procedure, shortened: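 mRNA induction of transfected cis-promoter reporters in HepG2 cells, 24 h post-dose. Detection: RT-PCR with 6-FAM-labelled products, HpaI digest, capillary electrophoresis. DMSO served as negative control and baseline.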

[18] = molecular target: Signal transducer and activator of transcription 3 (Homo sapiens) (UniProt P40763); assay: ATG_STAT3_CIS: Attagene CIS-FACTORIAL HepG2 Assay for human Signal Transducer and Activator of Transcription 3 (STAT3) (AID 2282963); conditions: HepG2, Attagene cis-factorial STAT3 reporter transcription; actives raise or lower the signal
Procedure, shortened: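 HepG2 cells transiently transfected with multiple cis-element-driven reporter units report endogenous transcription factor activity. After 24 h compound exposure, reporter mRNA is measured by RT-PCR, 6-FAM labelling, HpaI digestion and capillary electrophoresis. Fitted bidirectionally versus DMSO.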

[19] = ATG_TA_CIS: Attagene CIS-FACTORIAL HepG2 Assay for human TA Basal Promoter (AID 2282964); conditions: HepG2 Attagene CIS-factorial TA basal promoter reporter; actives raise or lower the signal
Procedure, shortened: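 Multiplexed mRNA reporter assay, HepG2, 24 h. Reporter cDNA amplified, 6-FAM primer-extended, HpaI-cut, CE-sized; DMSO = negative control and baseline.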

[20] = ATG_M_32_CIS: Attagene CIS-FACTORIAL HepG2 Assay for M32 Transcription Factor (Internal Marker) (AID 2282949); conditions: HepG2 Attagene cis-factorial M32 reporter, mRNA; actives raise or lower the signal;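 further: background control marker of the multiplexed CIS panel rather than a real target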
Procedure, shortened: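 HepG2 cells transiently transfected with multiplexed cis-regulated reporter units, dosed 24 h. Reporter mRNA quantified by RT-PCR, 6-FAM labelling, HpaI digestion and capillary electrophoresis; bidirectional fit vs DMSO.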

Measured: AC50

Sequence of Heat shock factor protein 1 (Homo sapiens) (Q00613 whole entry, looked up): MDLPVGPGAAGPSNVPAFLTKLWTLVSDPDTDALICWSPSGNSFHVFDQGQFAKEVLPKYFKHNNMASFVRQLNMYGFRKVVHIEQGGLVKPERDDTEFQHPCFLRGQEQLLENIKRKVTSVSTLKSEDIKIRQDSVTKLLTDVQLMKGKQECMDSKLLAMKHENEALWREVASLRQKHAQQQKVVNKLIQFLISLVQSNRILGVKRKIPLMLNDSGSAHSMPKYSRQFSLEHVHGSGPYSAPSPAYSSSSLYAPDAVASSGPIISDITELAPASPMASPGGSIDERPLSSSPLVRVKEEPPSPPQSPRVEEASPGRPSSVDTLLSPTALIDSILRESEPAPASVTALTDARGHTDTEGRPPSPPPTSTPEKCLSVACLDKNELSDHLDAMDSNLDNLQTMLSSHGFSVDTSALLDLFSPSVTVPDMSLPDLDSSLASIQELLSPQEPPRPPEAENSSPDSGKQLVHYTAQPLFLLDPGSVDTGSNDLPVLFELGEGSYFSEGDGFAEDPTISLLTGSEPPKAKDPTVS
Sequence of Transcription factor Sp1 (Homo sapiens) (P08047 whole entry, looked up): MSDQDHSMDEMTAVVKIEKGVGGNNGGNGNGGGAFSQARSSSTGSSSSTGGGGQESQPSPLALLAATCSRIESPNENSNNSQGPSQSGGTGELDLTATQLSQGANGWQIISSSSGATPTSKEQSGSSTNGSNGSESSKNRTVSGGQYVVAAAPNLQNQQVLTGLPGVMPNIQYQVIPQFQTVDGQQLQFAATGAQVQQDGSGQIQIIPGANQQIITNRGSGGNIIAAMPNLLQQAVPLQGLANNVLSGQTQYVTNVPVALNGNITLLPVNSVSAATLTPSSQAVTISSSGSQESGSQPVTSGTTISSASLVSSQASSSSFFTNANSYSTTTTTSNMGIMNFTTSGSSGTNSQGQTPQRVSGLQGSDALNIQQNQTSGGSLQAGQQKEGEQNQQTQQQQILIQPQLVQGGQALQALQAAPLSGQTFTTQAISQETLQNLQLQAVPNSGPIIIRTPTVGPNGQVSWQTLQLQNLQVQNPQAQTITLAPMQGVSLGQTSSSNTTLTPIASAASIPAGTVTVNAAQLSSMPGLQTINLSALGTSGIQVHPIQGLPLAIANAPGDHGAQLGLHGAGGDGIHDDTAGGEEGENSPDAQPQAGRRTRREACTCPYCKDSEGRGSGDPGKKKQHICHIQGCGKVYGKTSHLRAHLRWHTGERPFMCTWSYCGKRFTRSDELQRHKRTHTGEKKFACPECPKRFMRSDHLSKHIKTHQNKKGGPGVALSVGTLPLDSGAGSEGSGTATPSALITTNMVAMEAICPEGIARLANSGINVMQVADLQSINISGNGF
Sequence of Hepatocyte nuclear factor 6 (Homo sapiens) (Q9UBC0 whole entry, looked up): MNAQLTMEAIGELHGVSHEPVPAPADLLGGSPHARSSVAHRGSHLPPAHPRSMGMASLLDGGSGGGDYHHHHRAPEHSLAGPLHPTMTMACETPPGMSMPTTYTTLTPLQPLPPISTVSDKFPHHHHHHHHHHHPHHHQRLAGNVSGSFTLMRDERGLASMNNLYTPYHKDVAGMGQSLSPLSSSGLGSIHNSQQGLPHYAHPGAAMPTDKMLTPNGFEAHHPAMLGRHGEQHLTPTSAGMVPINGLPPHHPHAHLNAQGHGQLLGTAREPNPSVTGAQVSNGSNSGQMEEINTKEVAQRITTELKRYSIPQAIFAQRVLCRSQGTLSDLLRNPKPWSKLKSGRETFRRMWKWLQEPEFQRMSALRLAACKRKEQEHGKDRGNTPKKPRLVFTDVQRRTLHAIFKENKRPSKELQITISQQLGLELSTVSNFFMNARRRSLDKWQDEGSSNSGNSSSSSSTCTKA
Sequence of Hypoxia-inducible factor 1-alpha (Homo sapiens) (Q16665 whole entry, looked up): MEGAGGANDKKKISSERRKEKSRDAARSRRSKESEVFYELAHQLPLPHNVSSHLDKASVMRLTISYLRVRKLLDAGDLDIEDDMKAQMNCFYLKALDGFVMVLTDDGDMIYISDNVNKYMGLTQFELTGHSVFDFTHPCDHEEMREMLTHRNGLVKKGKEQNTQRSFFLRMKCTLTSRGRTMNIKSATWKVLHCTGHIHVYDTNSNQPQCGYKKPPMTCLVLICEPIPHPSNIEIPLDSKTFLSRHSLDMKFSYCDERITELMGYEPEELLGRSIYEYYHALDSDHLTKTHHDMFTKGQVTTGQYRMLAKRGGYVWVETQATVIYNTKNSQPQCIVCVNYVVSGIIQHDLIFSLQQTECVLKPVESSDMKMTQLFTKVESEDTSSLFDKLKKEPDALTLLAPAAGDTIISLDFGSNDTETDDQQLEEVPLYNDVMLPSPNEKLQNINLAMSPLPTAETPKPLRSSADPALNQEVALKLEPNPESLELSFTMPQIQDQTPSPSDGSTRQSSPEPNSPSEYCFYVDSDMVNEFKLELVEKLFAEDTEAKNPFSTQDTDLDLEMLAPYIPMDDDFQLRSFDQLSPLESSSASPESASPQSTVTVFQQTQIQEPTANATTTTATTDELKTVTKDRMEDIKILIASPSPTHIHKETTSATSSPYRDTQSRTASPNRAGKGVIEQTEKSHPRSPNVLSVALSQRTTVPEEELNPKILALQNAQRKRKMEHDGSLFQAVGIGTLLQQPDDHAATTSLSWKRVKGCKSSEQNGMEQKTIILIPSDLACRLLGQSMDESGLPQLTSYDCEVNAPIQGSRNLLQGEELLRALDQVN
Sequence of Signal transducer and activator of transcription 3 (Homo sapiens) (P40763 whole entry, looked up): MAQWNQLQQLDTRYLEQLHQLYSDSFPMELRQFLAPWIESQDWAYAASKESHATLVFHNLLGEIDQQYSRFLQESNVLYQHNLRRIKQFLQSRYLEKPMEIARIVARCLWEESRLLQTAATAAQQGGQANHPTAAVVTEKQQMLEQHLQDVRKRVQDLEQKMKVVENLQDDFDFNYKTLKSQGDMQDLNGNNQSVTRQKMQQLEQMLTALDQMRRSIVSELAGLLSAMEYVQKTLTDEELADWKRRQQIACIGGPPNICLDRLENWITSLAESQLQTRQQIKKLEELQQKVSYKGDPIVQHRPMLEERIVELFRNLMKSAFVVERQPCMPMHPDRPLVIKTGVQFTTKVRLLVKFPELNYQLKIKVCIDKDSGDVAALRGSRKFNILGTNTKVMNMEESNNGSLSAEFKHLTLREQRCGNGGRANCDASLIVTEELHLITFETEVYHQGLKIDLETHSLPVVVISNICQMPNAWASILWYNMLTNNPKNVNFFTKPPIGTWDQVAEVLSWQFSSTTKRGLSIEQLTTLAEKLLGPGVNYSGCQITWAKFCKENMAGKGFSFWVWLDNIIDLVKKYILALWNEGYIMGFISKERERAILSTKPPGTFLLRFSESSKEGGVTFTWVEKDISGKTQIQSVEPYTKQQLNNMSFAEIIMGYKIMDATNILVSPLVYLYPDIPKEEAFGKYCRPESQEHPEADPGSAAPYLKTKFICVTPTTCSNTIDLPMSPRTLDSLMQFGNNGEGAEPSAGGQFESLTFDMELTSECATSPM
Sequence of Bile acid receptor (Homo sapiens) (Q96RI1 whole entry, looked up): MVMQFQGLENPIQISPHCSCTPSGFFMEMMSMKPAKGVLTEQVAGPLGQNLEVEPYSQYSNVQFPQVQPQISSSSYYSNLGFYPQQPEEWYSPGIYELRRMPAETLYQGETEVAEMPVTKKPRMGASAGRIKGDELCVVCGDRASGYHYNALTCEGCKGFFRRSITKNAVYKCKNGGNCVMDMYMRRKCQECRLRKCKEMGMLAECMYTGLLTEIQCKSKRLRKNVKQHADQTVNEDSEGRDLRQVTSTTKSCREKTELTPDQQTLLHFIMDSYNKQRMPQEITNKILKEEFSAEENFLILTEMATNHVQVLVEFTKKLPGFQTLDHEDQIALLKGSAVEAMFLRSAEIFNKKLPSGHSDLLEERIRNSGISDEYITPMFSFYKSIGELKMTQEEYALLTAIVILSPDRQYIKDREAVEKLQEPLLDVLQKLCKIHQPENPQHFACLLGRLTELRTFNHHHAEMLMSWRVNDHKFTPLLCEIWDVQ
Sequence of Paired box protein Pax-6 (Homo sapiens) (P26367 whole entry, looked up): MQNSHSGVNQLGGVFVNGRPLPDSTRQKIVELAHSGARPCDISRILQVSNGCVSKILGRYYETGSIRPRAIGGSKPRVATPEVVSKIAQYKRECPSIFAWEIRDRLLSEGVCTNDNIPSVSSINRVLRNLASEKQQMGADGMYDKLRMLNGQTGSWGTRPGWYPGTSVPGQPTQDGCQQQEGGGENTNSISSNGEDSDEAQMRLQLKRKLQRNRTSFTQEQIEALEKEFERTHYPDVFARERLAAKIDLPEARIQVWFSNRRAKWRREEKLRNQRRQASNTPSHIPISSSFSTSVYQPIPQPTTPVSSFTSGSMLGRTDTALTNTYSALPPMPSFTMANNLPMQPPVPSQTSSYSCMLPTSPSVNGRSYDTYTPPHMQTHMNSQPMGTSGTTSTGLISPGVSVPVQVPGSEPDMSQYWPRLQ

CS(C)(=O)=O
active: [12] 4.43 µM
not listed: [20]
inactive: all other assays above

C=CC(F)(F)C(F)(F)C(F)(F)C(F)(F)C(F)(F)C(F)(F)C(F)(F)C(F)(F)F
not listed: [20]
inactive: all other assays above

CCCCCC=O
not listed: [3] | [14] | [20]
inactive: all other assays above

CCCCNc1ccccc1
active: [12] 100 µM
not listed: [10] | [20]
inactive: all other assays above

C=C(C)C(=O)OCCC(F)(F)C(F)(F)C(F)(F)C(F)(F)C(F)(C(F)(F)F)C(F)(F)F
not listed: [1]
inactive: all other assays above

Nc1ccc(Oc2cccc(Oc3ccc(N)cc3)c2)cc1
inactive: [5] | [7] | [10] | [15] | [16]
active: [2] 24.6 µM | [3] 181 µM | [4] 24.7 µM | [20] 137 µM | [6] 26.9 µM | [8] 160 µM | [9] 64.6 µM | [11] 71 µM | [12] 25.7 µM | [13] 89.5 µM | [14] 14.9 µM | [17] 136 µM | [18] 173 µM | [19] 26.8 µM
